FBW7 activator: FBW7 E3 ligase activators, primary screen, biochemical, AlphaScreen, human; normalized activity (activation), % at 26.1 µM; AID 1259310, 2017; F-box/WD repeat-containing protein 7 (Homo sapiens), Q969H0; 650,000 tested, 0.13% active; AlphaScreen FBW7–phospho-cyclin E peptide binding, activator screen; in the data active means normalized activity above about 1.9%;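 further: purified mutant Fbw7 with reduced substrate affinity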
GPR151 activ: activators of human GPR151, primary screen, cell-based, PathHunter beta-arrestin, luminescence; G-protein coupled receptor 151 (Homo sapiens), Q8TDV0; 650,000 tested, 1% active; AID 1508602, 2020; activation, % at 11.2 µM; PathHunter beta-arrestin GPR151 cells; in the data active means activation above about 4.9%;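 further: 0% = median of compound wells and 100% = cells with positive control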
TEAD-YAP block: TEAD-YAP interaction inhibition, primary screen, TEAD-YAP interaction inhibitor project, luminescence, HEK-TIYL cells; AID 1259422, 2018; TEAD-Gal4/YAP UAS-luciferase luminescence; inhibition, % at 9.12 µM; 640,000 tested, 1.4% active; in the data active means inhibition above about 32%;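 further: 0% = median of test compound wells and 100% = reference inhibitor wells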
MITF primary: MITF inhibitors, primary screen, biochemical, AlphaScreen, human. Microphthalmia-associated transcription factor (Homo sapiens), O75030. AlphaScreen MITF homodimerization, bead proximity signal. inhibition, % at 2.6 µM. 650,000 tested, 0.91% active. AID 1259374, 2018; in the data active means inhibition above about 50%;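 further: 0% = vehicle wells with protein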
* marks the source's active call; other numbers are inactive results; . = no result shown; ! = a repeat was not active. Sampled rows, rich in hits. Any-hit rate of the full collection: about 3.5%.

SMILES	FBW7 activator	GPR151 activ	TEAD-YAP block	MITF primary
CSc1ccc(CN2CCN(Cc3ccccc3Cl)CC2)cc1	-1	-2	-5	33
Cc1[nH]c2ccccc2c1CCN	2.1*	2	-6	3
COc1ccc(F)cc1C(=O)C1CCCN(Cc2ccc(O)cc2)C1 (configuration not stated)	0	-1	-5	4
Cc1[nH]c2c(C(C)C)cccc2c1CCN	0	3	91*	46
NCCc1cc(O)c(O)cc1O	0	0	-9	114*
COc1cc(NC(=O)CN2C(=O)C(C)N=C(c3ccccc3)c3ccccc32)cc(OC)c1 (configuration not stated)	0	0	37*	5
COc1ccc(-n2cnc3cc(C(=O)N4CCC5(CC4)OCCO5)ccc32)cc1	0	0	48*	2
O=C1NC(=S)NC(=O)C1=Cc1cc2c(cc1[N+](=O)[O-])OCO2	-1	0	-1	86*
CCOC(C(=O)OCC(=O)Nc1ccccc1C#N)(c1ccccc1)c1ccccc1	0	-1	6	-2
CN(C)/C=C\c1oc2c(c3c4ccccc4nc1-3)C(=O)CC(C)(C)C2	0	0	23	14
O=[N+]([O-])c1nonc1NCn1cnnn1	0	0	12	-13
O=C1NC(=S)N(c2ccccc2F)C(=O)/C1=C\c1ccco1	0	0	-8	72*
COc1[nH]c2ccccc2c1C=C(C#N)C#N	0	1	71*	7
C=CCN1C(=O)/C(=C/c2ccco2)C(=O)NC1=S	-1	-1	8	77*
O=c1c2ccccc2nc(C(F)(F)F)n1-c1ccc(Br)cc1	0	-1	-43	8
O=C(c1ccc2c(c1)ncn2-c1ccc(OCc2ccccc2)cc1)N1CCC2(CC1)OCCO2	0	2	42*	-2
O=C1/C(=C/c2cccnc2)N2CCC1CC2	0	0	-7	2
O=C(Cc1ccccc1)N1CCN(Cc2cccc(Cl)c2)CC1	0	-1	15	46
CN1C(=O)NC(=O)/C(=C/c2cccs2)C1=O	0	3	-3	11
Nc1ncnc2c1ncn2[C@@H]1O[C@H](COP(=O)(O)CP(=O)(O)OP(=O)(O)O)[C@H](O)C1O (some centres not stated)	0	-1	-4	11
COc1ccccc1/C=C1\CCCc2c(-c3ccccc3)cc(-c3ccccc3)[n+](C)c21	0	2	95*	14
O=C1NC(=S)N(Cc2ccco2)C(=O)/C1=C\c1cccs1	-1	2	-2	82*
CC(C)N1CC=C(c2c[nH]c3ccccc23)CC1	0	0	37*	4
COC(=O)C1(C#N)C(c2ccc(Cl)cc2)C(C(N)=O)N2C=C(C(C)=O)C=CC21 (configuration not stated)	0	0	-5	0
CCOC(=O)C1C2NC(=S)N(c3ccc(C)cc3)C1(C)Oc1c(Cl)cc(Cl)cc12 (configuration not stated)	0	0	63*	6
SMILES	FBW7 activator	GPR151 activ	TEAD-YAP block	MITF primary
CC(=O)OCCC#CCN1CCCCC1c1cccnc1 (configuration not stated)	0	1	2	9
CCN1CCN(Cc2ccc(OC)c(Br)c2)CC1	0	0	-9	-7
Cc1ccc2oc(C(=O)OC(C)C(C)CN(C)C)cc2c1 (configuration not stated)	2.5*	-2	17	10
O=C1NC(=O)N(c2ccc(Br)cc2)C(=O)/C1=C/c1ccc(O)cc1	0	2	-1	16
O=C1NC(=S)N(c2ccc(Cl)cc2)C(=O)/C1=C\c1ccc([N+](=O)[O-])o1	0	1	6	68*
O=C(Cc1ccccc1)N(CCN1CCOCC1)c1nc2ccccc2s1	0	-2	-29	-11
COc1ccc(O)c(CN2CCN(Cc3ccccc3Cl)CC2)c1	0	-1	-3	51*
O=[N+]([O-])Nc1ncc(-c2ccc([N+](=O)[O-])cc2)cn1	0	1	-7	-1
CC[C@@]1(O)C(=O)OCc2c1cc1n(c2=O)Cc2cc3ccccc3nc2-1	0	0	76*	8
CCc1ccc(CNCCc2c[nH]c3ccccc23)cc1	0	0	3	19
CCCCc1nc2ccccc2c(=O)n1-c1ccccc1O	0	-1	11	12
CN1CCN(Cc2ccc([N+](=O)[O-])o2)CC1	0	0	-2	48
CC(C)n1ccc(C(=O)Nc2cc3ccccc3oc2=O)n1	0	-5	63*	-4
COc1ccc(OC)c(C2=NCC(=O)Nc3c2oc2ccccc32)c1	0	1	52*	-4
C[C@]12CC[C@H]3[C@@H](CC[C@]4(O)C[C@@H](O)CC[C@]34C=O)[C@@]1(O)CC[C@@H]2C1=CC(=O)OC1	0	1	101*	18
Cc1ccc(N/C(N)=N/[N+](=O)[O-])cc1NC(=O)OCC1CCOC1 (configuration not stated)	0	1	9	9
CCCOc1ccc(/C=C(/C)[N+](=O)[O-])cc1OC	0	-1	37*	-14
CN1C2CCC1/C(=C\c1cccnc1)C(=O)/C2=C/c1cccnc1	1	0	53*	22
CCOC(=O)C1(c2ccccc2)CCN(Cc2c(C#N)c3ccccc3n2C)CC1	0	0	-17	4
COc1ccccc1OCCCn1c(C)c(C=O)c2ccccc21	0	2	0	-11
COc1cccc(CCNCc2ccccc2[N+](=O)[O-])c1	1	0	-12	41
C[n+]1c2ccccc2nc2ccc(NC3CCCCC3N)cc21 (configuration not stated)	0	0	77*	20
CCOC(=O)C1C2NC(=S)N(c3ccc(Br)cc3)C1(C)Oc1ccc(OC)cc12 (configuration not stated)	0	-1	63*	17
Cc1cccc(Nc2cnn(C34CC5CC(CC(C5)C3C(=O)O)C4)c(=O)c2Cl)c1 (configuration not stated)	0	0	0	-3
CN1C(=O)NC(=O)/C(=C\c2cccc(Oc3ccccc3)c2)C1=O	0	-1	15	65*
SMILES	FBW7 activator	GPR151 activ	TEAD-YAP block	MITF primary
CN(C)c1ccc(/C=C2/C(=O)NC(=S)N(c3ccccc3F)C2=O)cc1	0	1	4	10
CN1CCN(Cc2cccc([N+](=O)[O-])c2)CC1	0	0	3	2
COc1ccc(N2CCN(CCC#N)CC2)cc1	0	0	0	57*
N#Cc1cccc(C(=O)N(Cc2cccnc2)C2CCN(Cc3ccncc3)CC2)c1	0	2	-6	17
COc1ccccc1-n1c(/C=C/c2ccc(N(C)C)cc2)nc2ccccc2c1=O	2.3*	0	-12	-16
Cc1cccc2nc(CSC(=S)NCc3cccnc3)cn12	0	-1	1	-6
